Laboratory results as given in PubChem BioAssay (NCATS).
Inconclusive results are not listed. Entries that show only a call come without a potency. The source made the active and inactive calls. Calls come from the whole dose curve; as a rule, active = well fitted curve in the direction sought with a large enough effect; inconclusive = small, poorly fitted or top-dose-only effect, or another doubt; inactive = no such curve, though single readings can be large; an effect the other way counts as inactive or inconclusive.

Key:
[1] = biological target: Voltage-gated inwardly rectifying potassium channel KCNH2 (Homo sapiens) (UniProt Q12809); experiment: qHTS Assay for Small Molecule Inhibitors of the Human hERG Channel Activity (AID 588834);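 note: lower thallium flux fluorescence means stronger hERG block; nearly all actives have a fitted effect of over 50% in size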; note: potency is the fitted concentration of half-maximal effect
Sequence of Voltage-gated inwardly rectifying potassium channel KCNH2 (Homo sapiens) (Q12809 whole entry, looked up): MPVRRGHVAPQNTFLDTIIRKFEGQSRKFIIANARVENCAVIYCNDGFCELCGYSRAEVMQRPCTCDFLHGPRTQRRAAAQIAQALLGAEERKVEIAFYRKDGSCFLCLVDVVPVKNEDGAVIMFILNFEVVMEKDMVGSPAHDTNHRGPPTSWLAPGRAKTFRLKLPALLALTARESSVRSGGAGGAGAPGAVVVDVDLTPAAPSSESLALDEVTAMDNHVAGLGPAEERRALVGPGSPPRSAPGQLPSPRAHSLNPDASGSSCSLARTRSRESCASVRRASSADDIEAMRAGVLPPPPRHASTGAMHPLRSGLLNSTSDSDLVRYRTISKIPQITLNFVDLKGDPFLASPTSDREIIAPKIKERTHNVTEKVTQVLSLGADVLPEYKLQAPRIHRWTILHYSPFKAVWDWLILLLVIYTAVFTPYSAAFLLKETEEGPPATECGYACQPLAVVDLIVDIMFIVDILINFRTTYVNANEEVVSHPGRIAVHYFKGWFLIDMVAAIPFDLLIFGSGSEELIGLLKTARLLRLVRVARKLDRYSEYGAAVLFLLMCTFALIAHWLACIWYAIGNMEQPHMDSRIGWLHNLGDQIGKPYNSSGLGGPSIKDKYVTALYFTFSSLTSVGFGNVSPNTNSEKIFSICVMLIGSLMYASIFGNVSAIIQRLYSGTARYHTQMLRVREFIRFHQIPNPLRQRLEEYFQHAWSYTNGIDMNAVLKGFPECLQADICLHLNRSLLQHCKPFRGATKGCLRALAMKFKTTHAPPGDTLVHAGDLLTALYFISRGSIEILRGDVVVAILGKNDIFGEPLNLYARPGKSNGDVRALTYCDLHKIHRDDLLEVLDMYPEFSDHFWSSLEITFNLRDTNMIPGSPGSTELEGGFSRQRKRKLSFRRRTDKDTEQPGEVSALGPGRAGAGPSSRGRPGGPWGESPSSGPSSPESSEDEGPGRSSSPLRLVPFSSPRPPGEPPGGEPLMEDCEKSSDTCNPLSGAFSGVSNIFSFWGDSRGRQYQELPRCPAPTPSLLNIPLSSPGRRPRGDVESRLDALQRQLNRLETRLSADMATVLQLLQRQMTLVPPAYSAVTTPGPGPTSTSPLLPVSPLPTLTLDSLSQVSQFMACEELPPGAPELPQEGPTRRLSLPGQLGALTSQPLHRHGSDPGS
Summary of the method: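 Thallium serves as surrogate for K+ influx through BacMam-delivered hERG in U2OS cells. Compounds are added for about 10 minutes after dye loading; stimulation buffer then starts flux, monitored kinetically on FDSS.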

[2] = biological target: Luciferin 4-monooxygenase (Photinus pyralis) (UniProt P08659); experiment: Biochemical firefly luciferase enzyme assay for NPC (AID 624030);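 note: purified P. pyralis luciferase at 10 nM with luciferin and ATP substrate; series mostly up to about 59 µM; nearly all actives have a fitted effect of over 70% in size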
Sequence of Luciferin 4-monooxygenase (Photinus pyralis) (P08659 whole entry, looked up): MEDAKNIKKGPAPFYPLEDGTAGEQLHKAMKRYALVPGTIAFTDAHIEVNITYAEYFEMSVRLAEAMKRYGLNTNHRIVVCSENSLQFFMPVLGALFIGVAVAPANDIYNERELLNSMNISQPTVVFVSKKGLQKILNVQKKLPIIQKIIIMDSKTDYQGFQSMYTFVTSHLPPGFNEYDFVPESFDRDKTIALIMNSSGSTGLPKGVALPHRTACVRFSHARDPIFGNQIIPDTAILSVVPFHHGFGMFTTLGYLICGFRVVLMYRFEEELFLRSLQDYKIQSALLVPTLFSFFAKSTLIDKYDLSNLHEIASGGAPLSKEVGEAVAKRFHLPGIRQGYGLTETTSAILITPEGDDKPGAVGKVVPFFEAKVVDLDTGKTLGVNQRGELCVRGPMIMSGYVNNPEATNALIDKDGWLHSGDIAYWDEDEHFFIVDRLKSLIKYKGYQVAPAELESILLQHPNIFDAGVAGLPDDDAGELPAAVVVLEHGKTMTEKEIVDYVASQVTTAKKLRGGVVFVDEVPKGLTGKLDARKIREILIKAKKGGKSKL
Summary of the method: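 Direct inhibition of firefly luciferase enzyme (10 nM final, 50 mM Tris Acetate) assessed by luminescence within 5 minutes. Percent activity scaled between DMSO and PTC124 positive control, with concentration-effect curves classified by fit quality and response.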

[3] = S16 Schwann cell PMP22 intronic element firefly luciferase assay (AID 624032); note: series mostly up to about 58 µM; nearly all actives have a fitted effect of over 30% in size
Summary of the method: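 Luciferase reporter of PMP22 intronic-element expression in stably transfected S16 rat Schwann cells, read by ONE-Glo luminescence after 24 h compound exposure at 37 C. Activity scaled between DMSO (0%) and positive-control PTC124; concentration-effect curves quality-classified.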

[4] = S16 Schwann cell viability assay (CellTiter-Glo assay) (AID 624031);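 note: cellular ATP luminescence as a viability measure; series mostly up to about 58 µM; nearly all actives have a fitted effect of over 70% in size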
Summary of the method: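 Native S16 rat Schwann cells in DMEM/10% FBS without phenol red were incubated overnight, then exposed to compounds for 24 h at 37 °C/5% CO2. Viability was read as ATP luminescence (CellTiter-Glo), normalized to no-cell wells and DMSO (0%).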

## O=C(NCCCN1CCOCC1)c1ccc(Cl)cc1
[1]
  Potency: inactive
[2]
  Potency: inactive
[3]
  Potency: inactive

## O=C(O)CNC(=O)c1ccccc1I
[1]
  Potency: inactive
[4]
  outcome: inactive
[3]
  Potency: inactive

## O=C(O)CCC(=O)O
[1]
  Potency: inactive
[2]
  Potency: inactive
[4]
  outcome: inactive
[3]
  Potency: inactive

## NS(=O)(=O)c1ccc(C(=O)O)cc1
[1]
  Potency: inactive
[2]
  Potency: inactive
[3]
  Potency: inactive

## Nc1ncnc2c1ncn2[C@@H]1O[C@H](COP(=O)(O)O)[C@@H](O)[C@H]1O
[1]
  Potency: inactive
[2]
  Potency: inactive
[3]
  Potency: inactive

## Cc1cc(NC(=O)C2=C(O)c3ccccc3S(=O)(=O)N2C)no1
[1]
  Potency: inactive
[2]
  Potency: inactive
[4]
  outcome: inactive
[3]
  Potency: inactive

## O=C(O)Cc1cn(-c2ccccc2)nc1-c1ccc(Cl)cc1
[1]
  Potency: inactive
[2]
  Potency: inactive
[4]
  outcome: inactive
[3]
  Potency: inactive

## CC(CN(C)C)C(C)(O)Cc1ccc(Cl)cc1 (stereo not given)
[1]
  Potency: 14.1 µM (active)
[2]
  Potency: inactive
[3]
  Potency: inactive

## CN1CCCN=C1COC(=O)C(O)(c1ccccc1)C1CCCCC1 (stereo not given)
[1]
  Potency: 2.82 µM (active)
[2]
  Potency: inactive
[3]
  Potency: inactive

## CNCc1ccccc1
[1]
  Potency: inactive
[2]
  Potency: inactive
[3]
  Potency: inactive

## CCCCCCCCCCCCCCCCN
[1]
  Potency: inactive
[2]
  Potency: inactive
[3]
  Potency: inactive

## COc1ccc(Cc2cnc(N)nc2N)cc1OC
[1]
  Potency: inactive
[2]
  Potency: inactive
[4]
  outcome: inactive
[3]
  Potency: inactive

## NNc1nnc(NN)c2ccccc12
[1]
  Potency: inactive
[4]
  outcome: inactive
[3]
  Potency: inactive

## O=C1c2ccccc2C(=O)C1c1ccc(Br)cc1
[1]
  Potency: inactive
[4]
  outcome: inactive
